The record followed here is article PMC5700166.

Where a chain is given by its changes, count along the chain named.

What all share (test): protein-binding microarray (PBM); PBM: ~300 nM protein, 6 mM HEPES pH 7.8, 80 mM KCl, 0.5 mM EDTA, 0.5 mM EGTA, 6% glycerol, 35 ng/ul poly-dIdC, 1% milk, 1 h, room temperature; Ap Aiptasia and Nv Nematostella (sea anemones) / Co Capsaspora / Aq Amphimedon (sponge) / Dm Drosophila / Hu human; RHD is the Rel homology domain; high values mean tight binding
What all share (conditions): dsDNA, one strand shown

The target of one test is T1, GST-Ap-NF-kB RHD (Exaiptasia pallida (Aiptasia), UniProt A0A913YAJ5 2-422).
T1 sequence: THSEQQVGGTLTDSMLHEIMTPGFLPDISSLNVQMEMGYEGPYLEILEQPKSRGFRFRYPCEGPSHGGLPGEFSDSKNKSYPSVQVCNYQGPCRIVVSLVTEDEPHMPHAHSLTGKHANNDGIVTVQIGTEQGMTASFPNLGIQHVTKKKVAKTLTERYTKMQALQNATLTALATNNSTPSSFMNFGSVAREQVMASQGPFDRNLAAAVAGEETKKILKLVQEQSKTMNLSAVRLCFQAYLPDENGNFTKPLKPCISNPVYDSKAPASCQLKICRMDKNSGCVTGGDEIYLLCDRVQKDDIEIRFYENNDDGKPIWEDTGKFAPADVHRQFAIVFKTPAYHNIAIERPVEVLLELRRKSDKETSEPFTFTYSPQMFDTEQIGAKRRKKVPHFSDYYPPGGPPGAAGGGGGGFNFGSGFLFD

Test [1] has as its target T2, GST-Nv-NF-kB (Cys allele) (Nematostella vectensis, UniProt E5G601 2-411).
T2 sequence: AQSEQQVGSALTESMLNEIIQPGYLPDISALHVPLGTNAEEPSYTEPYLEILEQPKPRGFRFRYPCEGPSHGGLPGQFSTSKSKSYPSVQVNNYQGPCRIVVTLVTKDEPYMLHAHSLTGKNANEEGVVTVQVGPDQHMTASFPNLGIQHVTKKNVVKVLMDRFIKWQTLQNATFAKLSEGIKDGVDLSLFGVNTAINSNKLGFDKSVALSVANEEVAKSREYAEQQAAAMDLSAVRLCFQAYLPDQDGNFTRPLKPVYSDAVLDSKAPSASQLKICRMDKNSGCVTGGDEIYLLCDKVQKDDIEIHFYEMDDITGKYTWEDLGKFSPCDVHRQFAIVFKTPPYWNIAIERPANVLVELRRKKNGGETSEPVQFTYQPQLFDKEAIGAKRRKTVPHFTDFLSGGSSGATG

The target in test [2] is T3, GST-Nv-NF-kB (Ser allele) (Nematostella vectensis, UniProt A7UNT2 2-411).
T3 sequence: T2 sequence with Q21R, C66S, S207N, E215Q, V217A, E225K, A268E, D399E

Another test has as its target T4, GST-Co-NF-kB (Capsaspora owczarzaki, UniProt F1ARL5 200-546).
T4 sequence: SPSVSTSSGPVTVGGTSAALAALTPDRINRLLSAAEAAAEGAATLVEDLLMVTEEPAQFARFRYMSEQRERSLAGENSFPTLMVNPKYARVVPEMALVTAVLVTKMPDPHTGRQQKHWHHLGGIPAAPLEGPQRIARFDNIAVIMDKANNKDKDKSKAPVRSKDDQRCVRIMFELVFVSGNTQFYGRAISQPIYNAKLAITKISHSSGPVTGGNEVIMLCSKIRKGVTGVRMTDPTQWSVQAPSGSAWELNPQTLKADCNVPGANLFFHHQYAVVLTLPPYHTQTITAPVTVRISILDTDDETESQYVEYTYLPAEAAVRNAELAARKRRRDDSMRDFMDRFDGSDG

A further test deals with T5, GST-Dm-Relish (Drosophila melanogaster, UniProt Q94527 99-473).
T5 sequence: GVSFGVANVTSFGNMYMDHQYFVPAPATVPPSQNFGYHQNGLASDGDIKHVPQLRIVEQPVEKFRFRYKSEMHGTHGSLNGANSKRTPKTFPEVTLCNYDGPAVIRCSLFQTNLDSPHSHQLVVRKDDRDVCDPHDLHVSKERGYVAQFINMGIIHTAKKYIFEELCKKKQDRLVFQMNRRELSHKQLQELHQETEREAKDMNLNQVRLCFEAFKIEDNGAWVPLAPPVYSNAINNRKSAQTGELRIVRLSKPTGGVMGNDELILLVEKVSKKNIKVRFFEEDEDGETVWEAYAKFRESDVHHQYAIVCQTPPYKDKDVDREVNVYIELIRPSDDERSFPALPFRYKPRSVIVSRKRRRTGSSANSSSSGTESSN

A further test addresses T6, GST-Aq-NF-kB (Amphimedon queenslandica, UniProt A9Y5G7 2-389).
T6 sequence: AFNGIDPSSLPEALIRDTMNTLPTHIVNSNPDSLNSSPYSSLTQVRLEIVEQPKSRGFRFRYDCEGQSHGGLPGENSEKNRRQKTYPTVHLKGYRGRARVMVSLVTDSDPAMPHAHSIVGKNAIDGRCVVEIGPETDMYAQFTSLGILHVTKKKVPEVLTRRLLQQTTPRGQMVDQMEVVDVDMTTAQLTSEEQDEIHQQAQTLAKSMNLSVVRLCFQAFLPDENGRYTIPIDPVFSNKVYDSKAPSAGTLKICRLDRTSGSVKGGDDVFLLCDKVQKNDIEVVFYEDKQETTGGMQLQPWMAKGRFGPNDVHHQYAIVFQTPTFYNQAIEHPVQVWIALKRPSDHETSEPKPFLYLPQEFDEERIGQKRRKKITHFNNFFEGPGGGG

The target of a further test is GST-Hu-p50 (Homo sapiens, UniProt P19838 7-356).
Sequence of GST-Hu-p50 (P19838 7-356): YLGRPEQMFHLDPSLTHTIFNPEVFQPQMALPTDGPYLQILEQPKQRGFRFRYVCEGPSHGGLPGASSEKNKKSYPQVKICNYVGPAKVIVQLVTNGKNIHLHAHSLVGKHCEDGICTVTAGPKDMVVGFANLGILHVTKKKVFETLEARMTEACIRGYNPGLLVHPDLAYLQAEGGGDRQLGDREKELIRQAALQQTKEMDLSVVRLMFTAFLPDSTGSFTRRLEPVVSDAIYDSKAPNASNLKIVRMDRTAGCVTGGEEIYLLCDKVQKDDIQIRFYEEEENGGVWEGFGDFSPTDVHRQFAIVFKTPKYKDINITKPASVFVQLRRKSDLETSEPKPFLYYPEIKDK

On to “CCGATTAACATCAGGGGAGATAATGATGTTAATCGGGTCTTGATTCGCTTGACGCTGCTG”, for which the binding signal with GST-Ap-NF-kB RHD came out at 5.17 z-score; in test [1] it was 5.28 z-score; in test [2], 5.56 z-score; with GST-Co-NF-kB it was 6.03 z-score; with GST-Dm-Relish, 1.79 z-score; with GST-Aq-NF-kB, 2.74 z-score. This sequence returned a binding signal with GST-Hu-p50 of 3.67 z-score.
With “CCGATTAACATCAGGGGAAATAATGATGTTAATCGGGTCTTGATTCGCTTGACGCTGCTG”, the binding signal with GST-Ap-NF-kB RHD came out at 6.88 z-score; in test [1], 8.65 z-score; in test [2], 11.6 z-score; with GST-Co-NF-kB it was 9 z-score; with GST-Dm-Relish, 5.53 z-score; in the test with GST-Aq-NF-kB, 5.68 z-score. The sequence also registered a binding signal with GST-Hu-p50 of 6.58 z-score.
For the sequence “CCGATTAACATCAAATTCCCCCATGATGTTAATCGGGTCTTGATTCGCTTGACGCTGCTG”, the binding signal amounted to 8.6 z-score in the test with GST-Ap-NF-kB RHD; 8.92 z-score in test [1]; 9.99 z-score in test [2]; 9.97 z-score in the test with GST-Co-NF-kB; 7.71 z-score with GST-Dm-Relish; 6.9 z-score in the test with GST-Aq-NF-kB. In the test with GST-Hu-p50, the binding signal was found to be 7.09 z-score.
“CCGATTAACATCAGGGGGGAAACTGATGTTAATCGGGTCTTGATTCGCTTGACGCTGCTG”: the binding signal with GST-Ap-NF-kB RHD was determined as 7.64 z-score; in test [1], 7.15 z-score; in test [2] it was 8.2 z-score; with GST-Co-NF-kB it was 11.1 z-score; with GST-Dm-Relish, 5.47 z-score; in the test with GST-Aq-NF-kB it was 5.87 z-score. The binding signal in the test with GST-Hu-p50 was 6.97 z-score.
As to “CCGATTAACATCAGGGGGAAGGATGATGTTAATCGGGTCTTGATTCGCTTGACGCTGCTG”, the binding signal is 4.09 z-score with GST-Ap-NF-kB RHD; 5.38 z-score in test [1]; 5.53 z-score in test [2]; 7.14 z-score with GST-Co-NF-kB; 2.47 z-score with GST-Dm-Relish; 4.48 z-score with GST-Aq-NF-kB. In the test with GST-Hu-p50, this sequence showed a binding signal of 4.08 z-score.
For “CCGATTAACATCAGGGAGGCCCCTGATGTTAATCGGGTCTTGATTCGCTTGACGCTGCTG”, the binding signal with GST-Ap-NF-kB RHD is 5.52 z-score; in test [1], 3.79 z-score; in test [2], 1.37 z-score; with GST-Dm-Relish, 6.28 z-score; in the test with GST-Aq-NF-kB, 7.2 z-score; in the test with GST-Hu-p50, 3.63 z-score.
As to “CCGATTAACATCAGGGAGTTCACTGATGTTAATCGGGTCTTGATTCGCTTGACGCTGCTG”, the binding signal worked out at 2.23 z-score with GST-Ap-NF-kB RHD; 2.42 z-score in test [1]; 1.78 z-score in test [2]; 5.79 z-score with GST-Dm-Relish; 4.22 z-score in the test with GST-Aq-NF-kB; 2.32 z-score in the test with GST-Hu-p50.
Turning to “CCGATTAACATCAGGCCATTCCCTGATGTTAATCGGGTCTTGATTCGCTTGACGCTGCTG”, the binding signal was found to be 1.39 z-score with GST-Ap-NF-kB RHD; 2.63 z-score in test [1]; 1.77 z-score in test [2]; 2.6 z-score with GST-Dm-Relish; 4.37 z-score in the test with GST-Aq-NF-kB; 1.79 z-score with GST-Hu-p50.
For the sequence “CCGATTAACATCAGGGGCTTCACTGATGTTAATCGGGTCTTGATTCGCTTGACGCTGCTG”, the binding signal in the test with GST-Ap-NF-kB RHD worked out at 3.16 z-score; in test [1], 3.35 z-score; in test [2] it was 2.69 z-score; with GST-Dm-Relish it was 7.68 z-score; in the test with GST-Aq-NF-kB it was 4.89 z-score; with GST-Hu-p50, 4.01 z-score.
On to “CCGATTAACATCAGGAAAGACCCTGATGTTAATCGGGTCTTGATTCGCTTGACGCTGCTG”, for which the binding signal with GST-Ap-NF-kB RHD is 2.17 z-score; in test [1], 4.11 z-score; in test [2], 1.92 z-score; in the test with GST-Dm-Relish it was 4.41 z-score; with GST-Aq-NF-kB, 6.37 z-score; with GST-Hu-p50 it was 3.3 z-score.
As to “CCGATTAACATCAGGGATTTCACTGATGTTAATCGGGTCTTGATTCGCTTGACGCTGCTG”, the binding signal in the test with GST-Ap-NF-kB RHD stood at 2.71 z-score; in test [1], 2.33 z-score; in test [2], 1.49 z-score; in the test with GST-Dm-Relish, 6.3 z-score; with GST-Aq-NF-kB it was 4.19 z-score; with GST-Hu-p50, 2.38 z-score.
“CCGATTAACATCAGGGGACTACCTGATGTTAATCGGGTCTTGATTCGCTTGACGCTGCTG”: the binding signal with GST-Ap-NF-kB RHD turned out to be 7.56 z-score; in test [1], 5.88 z-score; in test [2], 4.89 z-score; with GST-Co-NF-kB, 2.47 z-score; with GST-Dm-Relish, 7.3 z-score; with GST-Aq-NF-kB it was 7.36 z-score. The binding signal with GST-Hu-p50 is 4.79 z-score.
“CCGATTAACATCAGGGAGTCACCTGATGTTAATCGGGTCTTGATTCGCTTGACGCTGCTG”: the binding signal amounted to 3.25 z-score in the test with GST-Ap-NF-kB RHD; 1.16 z-score in test [1]; 1.39 z-score in test [2]; 8.86 z-score with GST-Dm-Relish; 3.63 z-score with GST-Aq-NF-kB; 1.96 z-score in the test with GST-Hu-p50.
